The text below walks through data of the supplement of paper PMC8371130.

Structures can show the parent of a compound that is named as a salt.

This test deals with HL-1. Briefly: relative cell viability (CellTiter-Glo) vs DMSO control (% of DMSO control); higher = more viable cells. Conditions: oxygen condition: hypoxia 48 h (1% O2) + reoxygenation 24 h; 200 nM. In short, it runs like this: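 Compounds at 40, 200, 1000 or 5000 nM in 0.01% DMSO were added to HL-1 mouse atrial cardiomyocytes plated at 1000 cells per well in 384-well plates. The next day, cells were exposed to 1% O2 for 48 h and then reoxygenated for 24 h, or left in normoxia for the same time. Viability was read with CellTiter-Glo luminescence and normalised to vehicle-treated controls.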
Background: Cellular ATP, detected with luciferase, serves as a proxy for viable cell number.
With `CCOc1nc2cccc(C(=O)OC(C)OC(=O)OC3CCCCC3)c2n1Cc1ccc(-c2ccccc2-c2nn[nH]n2)cc1` (centres undefined) [Candesartan cilexetil], the relative cell viability came to 104.

As for `Nc1cc(N2CCCCC2)nc(N)[n+]1[O-]` [Minoxidil], the relative cell viability was found to be 106. With `Cc1ccc(NC(=O)c2ccc(CN3CCN(C)CC3)cc2)cc1Nc1nccc(-c2cccnc2)n1` [Imatinib Mesylate], the relative cell viability was determined as 117. As to `OCCN(CCO)c1nc(N2CCCCC2)c2nc(N(CCO)CCO)nc(N3CCCCC3)c2n1` [Dipyridamole], the relative cell viability was 107. As for `Nc1ccn([C@@H]2O[C@H](CO)[C@@H](O)C2(F)F)c(=O)n1` [Gemcitabine HCl], the figure is 3.99. Turning to `CCCCCCNC(=O)n1cc(F)c(=O)[nH]c1=O` [Carmofur], the relative cell viability worked out at 83.8. On to `CC(S)C(=O)NCC(=O)O` (centres undefined) [Tiopronin], for which the relative cell viability came out at 102.

Consider `COc1cc(C(C)=O)ccc1OCCCN1CCC(c2noc3cc(F)ccc23)CC1` [Iloperidone], for which the relative cell viability is 104. For `CCN1CCC[C@H]1CNC(=O)c1cc(S(N)(=O)=O)ccc1OC` [Levosulpiride] the value was 107; for `NS(=O)(=O)Cc1noc2ccccc12` [Zonisamide], 108; for `Cc1nc2n(c(=O)c1CCN1CCC(c3noc4cc(F)ccc34)CC1)CCCC2` [Risperidone], 109. For `Cc1c(OCC(F)(F)F)ccnc1C[S@@+]([O-])c1nc2ccccc2[nH]1` [Dexlansoprazole] the value was 101.

Consider `Cc1cc(N)c2ccccc2[n+]1CCCCCCCCCC[n+]1c(C)cc(N)c2ccccc21` [Dequalinium chloride], for which the relative cell viability worked out at 104.

In the case of `COc1cc2c(cc1OC)CC(=O)N(CCCN(C)C[C@H]1Cc3cc(OC)c(OC)cc31)CC2` [Ivabradine HCl], the relative cell viability is 106.
